Assay outcomes as filed in PubChem BioAssay.
Sampled rows, rich in hits. Any-hit rate of the full collection: about 28%.
Pyk2 oligo antag: Pyk2 (human) oligomerization antagonism | Q293 cells, Pyk2 FERM NanoBiT luminescence; stronger effect = lower value | z-score (the deposit names both 25 µM and 10 µM) | 0.83% of 99,000 active;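 active = Z-score of -3 or lower, scaled per plate to the spread of control and sample wells; inactive = z-score above -3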;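 also: negative z-score means lost luminescence so less FERM oligomerization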
Target sequence (Q14289 whole entry, looked up): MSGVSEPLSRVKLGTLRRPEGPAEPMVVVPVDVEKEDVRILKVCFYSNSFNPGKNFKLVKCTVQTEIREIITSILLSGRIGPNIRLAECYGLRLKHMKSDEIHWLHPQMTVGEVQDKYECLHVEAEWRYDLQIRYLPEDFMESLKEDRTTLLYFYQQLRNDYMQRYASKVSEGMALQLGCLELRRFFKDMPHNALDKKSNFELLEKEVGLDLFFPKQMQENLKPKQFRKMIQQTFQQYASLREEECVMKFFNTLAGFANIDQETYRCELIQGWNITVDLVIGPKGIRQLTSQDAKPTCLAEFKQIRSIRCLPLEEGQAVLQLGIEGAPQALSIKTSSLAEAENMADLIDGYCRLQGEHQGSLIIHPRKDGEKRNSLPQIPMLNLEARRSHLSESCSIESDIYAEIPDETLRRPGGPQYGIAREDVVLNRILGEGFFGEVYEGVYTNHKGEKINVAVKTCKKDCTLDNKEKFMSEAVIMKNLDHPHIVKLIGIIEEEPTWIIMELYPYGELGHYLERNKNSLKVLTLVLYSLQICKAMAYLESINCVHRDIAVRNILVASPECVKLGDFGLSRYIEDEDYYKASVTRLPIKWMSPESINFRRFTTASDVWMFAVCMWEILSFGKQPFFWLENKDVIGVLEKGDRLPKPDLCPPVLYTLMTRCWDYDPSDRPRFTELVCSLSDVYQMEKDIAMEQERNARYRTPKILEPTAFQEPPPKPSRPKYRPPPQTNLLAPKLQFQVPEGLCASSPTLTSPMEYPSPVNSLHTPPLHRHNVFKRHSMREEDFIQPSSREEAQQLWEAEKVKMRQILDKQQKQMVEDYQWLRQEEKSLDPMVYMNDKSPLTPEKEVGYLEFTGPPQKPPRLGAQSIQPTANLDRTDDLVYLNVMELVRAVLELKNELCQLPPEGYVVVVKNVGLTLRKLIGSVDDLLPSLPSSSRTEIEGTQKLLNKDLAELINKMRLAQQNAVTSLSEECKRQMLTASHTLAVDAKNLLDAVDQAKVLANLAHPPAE
CYP2C19 inhib: inhibitors of human CYP2C19 | inhibition, % at 5 µM | 21% of 96,000 active | CYP2C19 Supersomes, luciferin-H EGE luminescence, 30 min;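 active = CYP2C19 inhibition above a set limit at 5 µM in the primary screen, cut at about 50% in these data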;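 also: plate controls were negative control wells for no effect and 2.5 mM tranylcypromine positive control for full effect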
CYP2C19 act: increases human CYP2C19 enzyme activity; P33261; recombinant CYP2C19, luciferin-H EGE luminescence; stronger effect = higher value; 0 = fully inhibited enzyme, 1 = untreated enzyme; activation factor at 5 µM; 96,000 tested, under 10 active; AID 1025;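 active = activation factor of at least 2 at 5 µM in the primary screen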;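 also: 0 = wells with 2.5 mM tranylcypromine and 1 = vehicle-only wells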
CYP2C9 act: increases human cytochrome P450 2C9 activity. AID 1024. recombinant CYP2C9, luciferin-H conversion, luminescence; stronger effect = higher value; factor 1 = untreated enzyme, 0 = blocked. activation factor at 5 µM. P11712. 1.4% of 96,000 active;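 active = activation factor of 2 or more for CYP2C9 at a 5 µM dose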;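 also: 0 = sulfaphenazole-blocked wells and 1 = vehicle-only wells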
CYP2C9 inh: human CYP2C9 inhibition; P11712; CYP2C9 Supersomes, luciferin-H conversion, luminescence; inhibition, % at 5 µM; 20% of 96,000 active;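 active = blocking of liver enzyme CYP2C9 beyond about 50% at 5 µM, limit read from the data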
* = called active by the depositor.

`COc1ccc(CSc2nc3ccccc3[nH]2)cc1` gave Pyk2 oligo antag 1.05, CYP2C19 inhib 48.1, CYP2C19 act 0.5, CYP2C9 act 0.4 and CYP2C9 inh 63.0*.
`O=C(COC(=O)CC12CC3CC(CC(Br)(C3)C1)C2)NC(=O)NCc1ccco1` gave Pyk2 oligo antag -0.04, CYP2C19 inhib 46.1, CYP2C19 act 0.5, CYP2C9 act 0.4 and CYP2C9 inh 64.5*.
`CCCC(C(=O)NC1CCCC1)N(Cc1ccc2c(c1)OCO2)C(=O)c1snc(C(N)=O)c1N` (stereo not drawn) gave Pyk2 oligo antag -1.11, CYP2C19 inhib 96.9*, CYP2C19 act 0, CYP2C9 act 0.2 and CYP2C9 inh 83.3*.
Screening CN(C)CC(C)(C)CNC(=O)c1cc(=O)c2ccccc2o1 returned Pyk2 oligo antag -0.01, CYP2C19 inhib -4.2, CYP2C19 act 1, CYP2C9 act 1.1 and CYP2C9 inh -12.3.
`CCOC(=O)n1c(=O)n(Cc2ccccc2)c2ccccc21` gave Pyk2 oligo antag 0.53, CYP2C19 inhib 70.3*, CYP2C19 act 0.3, CYP2C9 act 0.8 and CYP2C9 inh 18.2.
For CC(C)C(=O)NCCn1ccc2ccccc21 the results were Pyk2 oligo antag 0.35, CYP2C19 inhib 57.2*, CYP2C19 act 0.4, CYP2C9 act 0.7 and CYP2C9 inh 34.9.
Screening CCOC(=O)C1=C(C)Nc2nnnn2C1c1cccc(OC)c1OC (stereo not drawn) returned Pyk2 oligo antag -0.86.
Screening CCN(CC)S(=O)(=O)c1cccc(C(=O)N[C@H](C(=O)NCc2ccc(Cl)cc2)C(C)C)c1 returned Pyk2 oligo antag 0.06, CYP2C19 inhib 28.6, CYP2C19 act 0.7, CYP2C9 act 0 and CYP2C9 inh 97.2*.
Cc1nc2nc(C)c(CCC(=O)O)c(C)n2n1 was read as Pyk2 oligo antag 1.52, CYP2C19 inhib 3.7, CYP2C19 act 1, CYP2C9 act 1.1 and CYP2C9 inh -6.9.
CCC(NC(=O)OC(C)(C)C)C(=O)Oc1ccc2c3c(c(=O)oc2c1)CCC3 (stereo not drawn) was read as Pyk2 oligo antag 1.03, CYP2C19 inhib 7.8, CYP2C19 act 0.9, CYP2C9 act 1.8 and CYP2C9 inh -78.1.
CCOC(=O)Cc1csc(NC(=O)CSc2nnc(-c3ccc(C)cc3)o2)n1 was read as Pyk2 oligo antag -0.01, CYP2C19 inhib 38.0, CYP2C19 act 0.6, CYP2C9 act 0.2 and CYP2C9 inh 83.8*.
`COc1cc2c(cc1NC(=O)CSc1nnc(Cc3cccs3)n1C)oc1ccccc12` gave Pyk2 oligo antag -1.66, CYP2C19 inhib 15.1, CYP2C19 act 0.8, CYP2C9 act 0.4 and CYP2C9 inh 56.6*.
O=C(O)CC(c1ccc(Cl)cc1)N1C(=O)CCC1=O (stereo not drawn) was read as Pyk2 oligo antag 0.46, CYP2C19 inhib -3.8, CYP2C19 act 1, CYP2C9 act 0.9 and CYP2C9 inh 9.3.
CCCOc1ccc(-c2nnn(CC(=O)c3c[nH]c4ccccc34)n2)cc1 was read as Pyk2 oligo antag -0.26, CYP2C19 inhib -9.2, CYP2C19 act 1.1, CYP2C9 act 0.7 and CYP2C9 inh 27.2.
O=C(CSc1nnc(Cn2nnc(-c3ccccc3)n2)n1-c1ccccc1)Nc1ccc(F)cc1 was read as Pyk2 oligo antag 0.03, CYP2C19 inhib 19.2, CYP2C19 act 0.8, CYP2C9 act 0.9 and CYP2C9 inh 10.0.
CCN1CCN(C(=O)c2cc3sccc3n2CC(=O)c2ccccc2)CC1 was read as Pyk2 oligo antag -1.54, CYP2C19 inhib 58.8*, CYP2C19 act 0.4, CYP2C9 act 0.6 and CYP2C9 inh 41.5.
For O=S(=O)(NCC(c1cccnc1)N1CCN(c2ccc(F)cc2)CC1)c1ccccc1 (stereo not drawn) the results were Pyk2 oligo antag -0.38.
`COc1ccc(NC(=S)NC(NC(=O)c2ccc(Cl)cc2Cl)C(Cl)(Cl)Cl)c([N+](=O)[O-])c1` (stereo not drawn) gave Pyk2 oligo antag -0.36, CYP2C19 inhib 96.3*, CYP2C19 act 0, CYP2C9 act 0 and CYP2C9 inh 98.5*.
